# For some of these results: Results with a measured potency or affinity are listed apart.
# Experiments:
# Set-up in all cases: scale not given: direction of the effect not stated beside the values
# [1] = biological target: Protein translocase subunit SecA (Escherichia coli (strain K12)) (UniProt P10408); experiment: Assay to Identify E. coli SecA ATPase Inhibitors; format: functional; conditions: 30 µM
# [2] = biological target: T1, Ubiquitin-activating enzyme e1, putative (Leishmania donovani (strain BPK282A1)) (UniProt E9BSI1); experiment: Leishmania donovani Ubiquitin Activating Enzyme (LdE1); format: functional; conditions: 30 µM
# T1 sequence (whole entry): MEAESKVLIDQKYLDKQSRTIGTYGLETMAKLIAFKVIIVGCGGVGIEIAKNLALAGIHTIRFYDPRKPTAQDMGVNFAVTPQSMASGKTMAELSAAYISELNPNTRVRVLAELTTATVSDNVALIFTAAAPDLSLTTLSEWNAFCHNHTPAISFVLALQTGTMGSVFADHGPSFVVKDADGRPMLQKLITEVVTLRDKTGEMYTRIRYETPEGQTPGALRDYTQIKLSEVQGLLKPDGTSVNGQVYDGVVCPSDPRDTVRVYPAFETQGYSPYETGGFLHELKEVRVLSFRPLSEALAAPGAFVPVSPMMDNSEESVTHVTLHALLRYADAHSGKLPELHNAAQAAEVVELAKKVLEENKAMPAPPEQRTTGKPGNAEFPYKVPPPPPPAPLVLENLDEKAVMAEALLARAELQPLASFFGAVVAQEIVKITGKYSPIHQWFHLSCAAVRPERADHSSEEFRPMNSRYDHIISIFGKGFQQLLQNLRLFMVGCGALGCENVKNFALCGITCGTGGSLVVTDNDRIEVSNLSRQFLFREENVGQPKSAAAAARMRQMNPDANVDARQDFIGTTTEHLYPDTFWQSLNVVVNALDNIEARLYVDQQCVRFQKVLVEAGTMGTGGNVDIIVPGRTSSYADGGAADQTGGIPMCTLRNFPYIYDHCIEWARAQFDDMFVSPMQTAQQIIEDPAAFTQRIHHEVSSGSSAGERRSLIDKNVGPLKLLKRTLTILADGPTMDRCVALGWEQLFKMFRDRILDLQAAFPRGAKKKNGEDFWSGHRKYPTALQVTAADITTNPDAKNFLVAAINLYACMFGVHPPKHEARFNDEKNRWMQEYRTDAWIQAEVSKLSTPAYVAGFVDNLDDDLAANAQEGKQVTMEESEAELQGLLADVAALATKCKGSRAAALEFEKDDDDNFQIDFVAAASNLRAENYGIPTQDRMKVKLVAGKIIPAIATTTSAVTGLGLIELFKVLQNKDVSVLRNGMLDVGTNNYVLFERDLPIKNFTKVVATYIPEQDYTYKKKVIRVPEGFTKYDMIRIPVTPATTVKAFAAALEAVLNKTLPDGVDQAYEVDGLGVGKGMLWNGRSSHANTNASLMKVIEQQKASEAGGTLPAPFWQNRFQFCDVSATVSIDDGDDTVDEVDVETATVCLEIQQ
# [3] = biological target: AMP-activated protein kinase, AMPK (Homo sapiens) (UniProt P54646+O43741+P54619+Q9UGJ0+Q9Y478+Q13131+Q9UGI9); experiment: AMP-dependent Kinase enzyme assay. An in vitro enzyme assay that detects ADP turnover that is directly proportional to AMPK activity. This uses naive AMPK that is activated during the assay with MK-8722; format: functional; conditions: 30 µM
# [4] = biological target: Sialic acid-binding Ig-like lectin 9 (Homo sapiens) (UniProt Q9Y336); experiment: Hs-Siglec9 ALPHAscreen SOP 20170721; conditions: 10 µM
# Trypanosoma cruzi = experiment: Trypanosoma cruzi phosphomannomutase and mannose-1-phosphate guanylyltransferase assay; format: functional; conditions: 10 µM
# [5] = biological target: T2, Arginase-2, mitochondrial (Homo sapiens) (UniProt P78540); experiment: in vitro enzyme assay to detect the production of urea directly proportional to the activity of Arginase II; format: functional; conditions: 33.3 µM; also: in the data most compounds retested in dose-response had high values
# T2 sequence (whole entry): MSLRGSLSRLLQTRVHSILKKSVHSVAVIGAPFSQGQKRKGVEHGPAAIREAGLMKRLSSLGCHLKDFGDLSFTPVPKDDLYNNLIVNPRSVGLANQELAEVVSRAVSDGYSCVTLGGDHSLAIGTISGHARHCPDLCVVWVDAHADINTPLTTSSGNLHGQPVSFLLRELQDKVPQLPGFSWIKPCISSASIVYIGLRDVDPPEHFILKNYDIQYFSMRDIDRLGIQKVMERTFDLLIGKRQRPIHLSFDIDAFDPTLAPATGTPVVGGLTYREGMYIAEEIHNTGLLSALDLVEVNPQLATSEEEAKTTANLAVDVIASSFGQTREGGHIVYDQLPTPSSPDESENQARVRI
# [6] = biological target: T3, Proteasome subunit beta (Trypanosoma cruzi) (UniProt O96673); experiment: Trypanosoma cruzi proteasome chymotrypsin-like activity (TcProtChymo) assay.; also: in the data most compounds retested in dose-response had high values; format: functional; conditions: 9.37 µM
# T3 sequence (whole entry): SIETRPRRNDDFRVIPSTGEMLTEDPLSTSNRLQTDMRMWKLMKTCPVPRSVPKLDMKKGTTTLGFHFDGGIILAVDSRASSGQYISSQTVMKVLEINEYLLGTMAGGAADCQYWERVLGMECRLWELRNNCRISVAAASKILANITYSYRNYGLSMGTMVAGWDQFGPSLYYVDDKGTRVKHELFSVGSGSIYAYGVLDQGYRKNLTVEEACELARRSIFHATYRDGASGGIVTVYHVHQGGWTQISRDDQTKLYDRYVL
# Homo sapiens = species on record: Homo sapiens; experiment: To identify inhibition of the IFN signalling (Jak-Stat) pathway via expression of an eGFP reporter gene under the control of an IFN-stimulated response element (ISRE) containing MxA promoter.; format: functional; conditions: 30 µM
# [7] = biological target: T4, Tyrosyl-tRNA synthetase, putative (Trypanosoma cruzi (strain CL Brener)) (UniProt Q4DSP6); experiment: Trypanosoma cruzi tyrosyl tRNA synthetase (TcYRS) _High Tyrosine SOP; format: functional; conditions: 30 µM; also: in the data most compounds retested in dose-response had high values
# T4 sequence (whole entry): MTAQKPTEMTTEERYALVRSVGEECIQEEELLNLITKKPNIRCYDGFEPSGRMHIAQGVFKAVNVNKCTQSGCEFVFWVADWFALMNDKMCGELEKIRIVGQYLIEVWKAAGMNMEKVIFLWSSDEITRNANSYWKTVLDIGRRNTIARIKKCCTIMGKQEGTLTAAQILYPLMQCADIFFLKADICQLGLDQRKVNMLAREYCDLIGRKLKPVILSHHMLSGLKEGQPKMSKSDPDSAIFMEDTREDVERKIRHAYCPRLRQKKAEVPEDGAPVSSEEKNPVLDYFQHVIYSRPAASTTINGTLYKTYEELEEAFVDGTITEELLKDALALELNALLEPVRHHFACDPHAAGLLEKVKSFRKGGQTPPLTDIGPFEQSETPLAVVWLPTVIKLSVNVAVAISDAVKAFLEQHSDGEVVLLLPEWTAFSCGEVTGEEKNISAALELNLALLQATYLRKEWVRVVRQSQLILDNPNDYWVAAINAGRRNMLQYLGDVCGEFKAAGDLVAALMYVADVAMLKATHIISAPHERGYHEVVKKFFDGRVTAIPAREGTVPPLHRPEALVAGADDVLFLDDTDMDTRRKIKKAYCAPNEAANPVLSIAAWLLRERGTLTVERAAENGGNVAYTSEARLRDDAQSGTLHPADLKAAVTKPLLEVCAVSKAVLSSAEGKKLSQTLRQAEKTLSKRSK
# [8] = biological target: T4, Tyrosyl-tRNA synthetase, putative (Trypanosoma cruzi (strain CL Brener)); experiment: Trypanosoma cruzi tyrosyl tRNA synthetase (TcYRS) SOP; format: functional; conditions: 30 µM
# [9] = biological target: Chromo domain-containing protein 1 (Saccharomyces cerevisiae (strain ATCC 204508 / S288c) (Baker's yeast)) (UniProt P32657); experiment: ScCHD-1 Enzyme Inhibition Assay; format: functional; conditions: 30 µM; also: in the data most compounds retested in dose-response had high values
# Chain of Chromo domain-containing protein 1 (Saccharomyces cerevisiae (strain ATCC 204508 / S288c) (Baker's yeast)) (P32657 whole entry, the tested form may be a part): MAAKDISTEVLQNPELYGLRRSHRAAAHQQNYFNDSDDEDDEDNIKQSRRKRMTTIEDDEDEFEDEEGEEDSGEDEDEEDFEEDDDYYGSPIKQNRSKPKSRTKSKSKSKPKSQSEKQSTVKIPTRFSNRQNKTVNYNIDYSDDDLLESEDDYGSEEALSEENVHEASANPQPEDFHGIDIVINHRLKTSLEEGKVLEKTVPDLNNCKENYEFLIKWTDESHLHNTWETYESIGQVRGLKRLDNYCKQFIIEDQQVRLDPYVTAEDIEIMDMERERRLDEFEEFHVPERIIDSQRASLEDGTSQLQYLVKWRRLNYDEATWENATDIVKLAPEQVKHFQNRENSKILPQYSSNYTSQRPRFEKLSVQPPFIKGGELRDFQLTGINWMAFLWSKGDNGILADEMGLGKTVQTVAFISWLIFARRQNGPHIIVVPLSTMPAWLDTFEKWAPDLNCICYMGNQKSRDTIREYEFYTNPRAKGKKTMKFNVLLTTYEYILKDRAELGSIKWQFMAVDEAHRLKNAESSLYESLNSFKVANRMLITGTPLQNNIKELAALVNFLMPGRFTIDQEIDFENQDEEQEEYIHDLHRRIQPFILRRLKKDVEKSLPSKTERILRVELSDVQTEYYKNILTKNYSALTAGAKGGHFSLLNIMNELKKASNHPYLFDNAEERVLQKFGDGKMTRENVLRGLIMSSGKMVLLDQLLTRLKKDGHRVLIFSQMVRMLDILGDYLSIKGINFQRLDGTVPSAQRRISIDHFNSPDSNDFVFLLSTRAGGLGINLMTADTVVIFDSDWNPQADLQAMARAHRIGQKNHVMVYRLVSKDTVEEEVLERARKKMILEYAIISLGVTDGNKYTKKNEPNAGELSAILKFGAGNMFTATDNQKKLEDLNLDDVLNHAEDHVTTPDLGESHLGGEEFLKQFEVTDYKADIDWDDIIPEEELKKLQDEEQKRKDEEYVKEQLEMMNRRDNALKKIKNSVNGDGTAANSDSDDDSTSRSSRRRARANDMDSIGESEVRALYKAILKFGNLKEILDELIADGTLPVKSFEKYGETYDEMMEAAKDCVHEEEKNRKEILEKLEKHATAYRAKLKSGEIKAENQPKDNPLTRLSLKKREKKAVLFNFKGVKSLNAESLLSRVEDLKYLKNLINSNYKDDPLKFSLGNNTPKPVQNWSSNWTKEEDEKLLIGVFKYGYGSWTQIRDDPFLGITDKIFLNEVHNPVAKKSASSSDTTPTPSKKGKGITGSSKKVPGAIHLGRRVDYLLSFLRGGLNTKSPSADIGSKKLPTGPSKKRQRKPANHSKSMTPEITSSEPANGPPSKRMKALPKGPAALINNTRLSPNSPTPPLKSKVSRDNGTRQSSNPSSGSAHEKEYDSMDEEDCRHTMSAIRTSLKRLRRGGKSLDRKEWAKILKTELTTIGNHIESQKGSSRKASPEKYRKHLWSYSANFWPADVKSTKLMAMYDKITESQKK
# Chain of Sialic acid-binding Ig-like lectin 9 (Homo sapiens) (Q9Y336 whole entry): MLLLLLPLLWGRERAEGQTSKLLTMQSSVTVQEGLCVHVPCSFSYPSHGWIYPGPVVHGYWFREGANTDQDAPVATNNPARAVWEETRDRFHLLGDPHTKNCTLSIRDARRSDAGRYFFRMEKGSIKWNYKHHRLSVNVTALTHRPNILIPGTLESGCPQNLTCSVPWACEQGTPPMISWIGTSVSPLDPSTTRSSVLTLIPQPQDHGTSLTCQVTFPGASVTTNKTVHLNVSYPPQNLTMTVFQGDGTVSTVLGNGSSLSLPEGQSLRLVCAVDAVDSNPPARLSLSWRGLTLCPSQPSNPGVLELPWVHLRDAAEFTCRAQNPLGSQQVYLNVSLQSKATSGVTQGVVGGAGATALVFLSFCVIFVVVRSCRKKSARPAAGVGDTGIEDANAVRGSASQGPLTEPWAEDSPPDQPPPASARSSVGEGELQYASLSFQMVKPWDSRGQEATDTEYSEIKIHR
# Chain of Protein translocase subunit SecA (Escherichia coli (strain K12)) (P10408 whole entry): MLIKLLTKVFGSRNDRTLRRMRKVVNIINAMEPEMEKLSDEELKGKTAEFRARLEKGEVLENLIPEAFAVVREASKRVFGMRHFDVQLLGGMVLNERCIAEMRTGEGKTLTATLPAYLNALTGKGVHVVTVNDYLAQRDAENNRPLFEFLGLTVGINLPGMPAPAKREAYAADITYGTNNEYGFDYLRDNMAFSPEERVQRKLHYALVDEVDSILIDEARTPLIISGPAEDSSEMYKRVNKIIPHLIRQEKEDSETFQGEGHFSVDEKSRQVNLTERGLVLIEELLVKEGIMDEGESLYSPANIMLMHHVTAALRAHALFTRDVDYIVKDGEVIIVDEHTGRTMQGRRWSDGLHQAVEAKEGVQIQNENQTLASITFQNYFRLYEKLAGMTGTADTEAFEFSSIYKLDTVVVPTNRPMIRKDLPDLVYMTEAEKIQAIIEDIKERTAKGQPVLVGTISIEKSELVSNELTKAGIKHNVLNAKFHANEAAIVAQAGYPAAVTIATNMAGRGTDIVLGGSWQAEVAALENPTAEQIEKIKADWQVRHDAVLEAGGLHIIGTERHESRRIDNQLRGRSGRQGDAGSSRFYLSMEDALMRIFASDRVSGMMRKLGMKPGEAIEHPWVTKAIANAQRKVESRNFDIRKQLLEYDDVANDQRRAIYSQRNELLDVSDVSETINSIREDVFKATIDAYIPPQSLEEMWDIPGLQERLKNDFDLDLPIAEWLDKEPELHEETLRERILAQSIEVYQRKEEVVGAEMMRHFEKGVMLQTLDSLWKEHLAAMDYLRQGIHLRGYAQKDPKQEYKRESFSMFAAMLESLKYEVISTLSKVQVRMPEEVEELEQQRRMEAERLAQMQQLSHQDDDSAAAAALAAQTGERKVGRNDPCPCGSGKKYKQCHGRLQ
SMILES,Percent Effect [1],Percent Effect [2],Percent Effect [3],Percent Effect [4],Percent Effect (Trypanosoma cruzi),Percent Effect [5],Percent Effect [6],Percent Effect (Homo sapiens),Percent Effect [7],Percent Effect [8],Percent Effect [9]
O=S(=O)(C1CC1)N1C[C@H]2CCC[C@@]2(COc2ccccn2)C1,-0.747%,14.7%,2.3%,3.09%,-4.32%,5.81%,15.3%,-6.25%,3.17%,10.3%,-5.69%
O=C(NCCNc1ncccn1)C1CC(=O)N(CC(F)(F)F)C1 (stereo not given),-0.757%,16.2%,-5.02%,-3.51%,-7.26%,-4.81%,5.59%,16.5%,9.36%,13.6%,-6.16%
NC(=O)c1ccc2c(c1)nc1n2CCN(Cc2ccccc2)C1,-6.79%,15.8%,5.45%,5.68%,3.8%,-20.1%,12%,5.05%,4.25%,10.4%,6.79%
Cc1cnn(CC2CCCN2C(=O)Cc2n[nH]c3ccccc23)c1 (stereo not given),-5.48%,10.1%,14%,7.2%,2.17%,7.61%,-0.0819%,10.1%,8.37%,11.4%,-3.88%
O=C(CCCNc1ncccn1)N1CCCC(n2cccn2)C1 (stereo not given),-7.67%,-1.27%,0.0579%,-1.81%,-3.18%,-4.52%,2.23%,14.1%,-3.12%,-2.53%,-14.1%
Cc1cc(CN2CCCC2c2c(C)nn(C)c2Cl)no1 (stereo not given),-2.25%,21.1%,-2.49%,-2.11%,3.46%,3.24%,13.4%,3.96%,10.3%,28.4%,-10.3%
Cc1nc(C)n(CC2CCCCN2CC(=O)NC2CCOCC2)n1 (stereo not given),-5.64%,18.2%,6.87%,5.39%,6.37%,-6.05%,5.07%,-0.818%,3.88%,19.5%,-7.41%
Cc1csc(N2CCN(CC(=O)Nc3c(C)n[nH]c3C)CC2C)n1 (stereo not given),-1.64%,21.6%,-4.71%,-7.72%,-2.88%,-3.51%,15.4%,5.89%,3.96%,13.4%,-4.83%
O=C(NCc1ccco1)[C@H]1C[C@H]2OCC[C@H]2N(C(=O)c2ccco2)C1,-4.08%,-2.67%,12.4%,1.43%,-3.09%,-50.4%,12%,-6.88%,-3.12%,-5%,63.9%
COCCOc1ncccc1CNCc1c(C)nn(C)c1N(C)C,-1.27%,-5.41%,-15.1%,-0.788%,1.98%,3.61%,0.721%,-9.31%,2.46%,6.17%,-18.1%
Cc1cc(N2CCC(c3nnc(CN(C)C)n3C3CC3)CC2)ccn1,-5.32%,-1.39%,34.9%,-1.61%,-4.37%,-0.883%,16.1%,-6.01%,1.05%,-5.13%,-4.13%
OC(CN1CCC(c2ccn[nH]2)CC1)c1cccc(F)c1 (stereo not given),1.18%,12.7%,4.09%,4.6%,-3.49%,6.84%,6.31%,13.5%,5.42%,11.4%,-4.54%
CC(C)(C(=O)NCC1CC1)c1ccccc1F,-8.21%,4.17%,-4.88%,2.97%,-4.18%,0.442%,15.6%,-2.36%,2.1%,2.56%,-3.44%
Cc1ccc(CN2CCc3ncnc(C4CC4)c3CC2)s1,1.05%,5.33%,5.76%,-4.5%,-5.41%,-54.3%,6.15%,43.3%,8.33%,12.5%,-7.16%
CC(=O)N1CCC(C(=O)NCCN2CCCCC2)CC1,-1.49%,9.72%,-3.56%,-2.74%,0.875%,1.77%,17.5%,-6.46%,4.21%,5.13%,-2.32%
Cc1cccn2c(=O)cc(OC(=O)c3ccccc3)nc12,1.09%,0%,45.4%,-1.9%,-4.97%,-14.2%,5.27%,-1.07%,0%,0%,-3.23%
CCCS(=O)(=O)N1CCN(c2cc(-n3cnc(C)c3C)nc(C)n2)CC1,-2.71%,0%,2.33%,-0.358%,-3.25%,9.65%,3.16%,-2.89%,1.07%,-3.7%,2.9%
CC(C(=O)NCCCn1ccnc1)n1cc(Br)cn1 (stereo not given),-3.65%,2.6%,-2.79%,7.47%,3.83%,-33.1%,10.7%,-6.92%,7.53%,18.5%,-2%
O=C(C(CNCc1ccncc1)c1ccccc1)N1CCOCC1 (stereo not given),0.622%,5.2%,0.193%,1.44%,-6.59%,-8.28%,18.3%,17.2%,3.23%,11.1%,-2.54%
COCCCN1CCCN(C(C)c2nc(C3CC3)no2)CC1 (stereo not given),-1.91%,8.11%,-3.11%,15.8%,4.74%,-13.5%,6.46%,-3.07%,4.95%,15.8%,-1.39%

# Source: ChEMBL document CHEMBL3988442, “University of Dundee, Small-Polar-MMV Screening Library” (2021)
